BAZ2B block = BAZ2B (human) inhibition | 360,000 tested, 4.4% active | Q9UIF8 | AlphaScreen BAZ2B-H3K14Ac peptide displacement | Potency, µM (doses to about 114 µM), for inactives: at the top dose activity change, negative = inhibition, hits mostly inhibitors; further: potency means the concentration at half of the fitted maximal effect; on the % scale 0 is the no-effect control and ±100 the full control effect; nearly all actives have a fitted effect of over 60% in size
Target sequence (Q9UIF8 whole entry, looked up): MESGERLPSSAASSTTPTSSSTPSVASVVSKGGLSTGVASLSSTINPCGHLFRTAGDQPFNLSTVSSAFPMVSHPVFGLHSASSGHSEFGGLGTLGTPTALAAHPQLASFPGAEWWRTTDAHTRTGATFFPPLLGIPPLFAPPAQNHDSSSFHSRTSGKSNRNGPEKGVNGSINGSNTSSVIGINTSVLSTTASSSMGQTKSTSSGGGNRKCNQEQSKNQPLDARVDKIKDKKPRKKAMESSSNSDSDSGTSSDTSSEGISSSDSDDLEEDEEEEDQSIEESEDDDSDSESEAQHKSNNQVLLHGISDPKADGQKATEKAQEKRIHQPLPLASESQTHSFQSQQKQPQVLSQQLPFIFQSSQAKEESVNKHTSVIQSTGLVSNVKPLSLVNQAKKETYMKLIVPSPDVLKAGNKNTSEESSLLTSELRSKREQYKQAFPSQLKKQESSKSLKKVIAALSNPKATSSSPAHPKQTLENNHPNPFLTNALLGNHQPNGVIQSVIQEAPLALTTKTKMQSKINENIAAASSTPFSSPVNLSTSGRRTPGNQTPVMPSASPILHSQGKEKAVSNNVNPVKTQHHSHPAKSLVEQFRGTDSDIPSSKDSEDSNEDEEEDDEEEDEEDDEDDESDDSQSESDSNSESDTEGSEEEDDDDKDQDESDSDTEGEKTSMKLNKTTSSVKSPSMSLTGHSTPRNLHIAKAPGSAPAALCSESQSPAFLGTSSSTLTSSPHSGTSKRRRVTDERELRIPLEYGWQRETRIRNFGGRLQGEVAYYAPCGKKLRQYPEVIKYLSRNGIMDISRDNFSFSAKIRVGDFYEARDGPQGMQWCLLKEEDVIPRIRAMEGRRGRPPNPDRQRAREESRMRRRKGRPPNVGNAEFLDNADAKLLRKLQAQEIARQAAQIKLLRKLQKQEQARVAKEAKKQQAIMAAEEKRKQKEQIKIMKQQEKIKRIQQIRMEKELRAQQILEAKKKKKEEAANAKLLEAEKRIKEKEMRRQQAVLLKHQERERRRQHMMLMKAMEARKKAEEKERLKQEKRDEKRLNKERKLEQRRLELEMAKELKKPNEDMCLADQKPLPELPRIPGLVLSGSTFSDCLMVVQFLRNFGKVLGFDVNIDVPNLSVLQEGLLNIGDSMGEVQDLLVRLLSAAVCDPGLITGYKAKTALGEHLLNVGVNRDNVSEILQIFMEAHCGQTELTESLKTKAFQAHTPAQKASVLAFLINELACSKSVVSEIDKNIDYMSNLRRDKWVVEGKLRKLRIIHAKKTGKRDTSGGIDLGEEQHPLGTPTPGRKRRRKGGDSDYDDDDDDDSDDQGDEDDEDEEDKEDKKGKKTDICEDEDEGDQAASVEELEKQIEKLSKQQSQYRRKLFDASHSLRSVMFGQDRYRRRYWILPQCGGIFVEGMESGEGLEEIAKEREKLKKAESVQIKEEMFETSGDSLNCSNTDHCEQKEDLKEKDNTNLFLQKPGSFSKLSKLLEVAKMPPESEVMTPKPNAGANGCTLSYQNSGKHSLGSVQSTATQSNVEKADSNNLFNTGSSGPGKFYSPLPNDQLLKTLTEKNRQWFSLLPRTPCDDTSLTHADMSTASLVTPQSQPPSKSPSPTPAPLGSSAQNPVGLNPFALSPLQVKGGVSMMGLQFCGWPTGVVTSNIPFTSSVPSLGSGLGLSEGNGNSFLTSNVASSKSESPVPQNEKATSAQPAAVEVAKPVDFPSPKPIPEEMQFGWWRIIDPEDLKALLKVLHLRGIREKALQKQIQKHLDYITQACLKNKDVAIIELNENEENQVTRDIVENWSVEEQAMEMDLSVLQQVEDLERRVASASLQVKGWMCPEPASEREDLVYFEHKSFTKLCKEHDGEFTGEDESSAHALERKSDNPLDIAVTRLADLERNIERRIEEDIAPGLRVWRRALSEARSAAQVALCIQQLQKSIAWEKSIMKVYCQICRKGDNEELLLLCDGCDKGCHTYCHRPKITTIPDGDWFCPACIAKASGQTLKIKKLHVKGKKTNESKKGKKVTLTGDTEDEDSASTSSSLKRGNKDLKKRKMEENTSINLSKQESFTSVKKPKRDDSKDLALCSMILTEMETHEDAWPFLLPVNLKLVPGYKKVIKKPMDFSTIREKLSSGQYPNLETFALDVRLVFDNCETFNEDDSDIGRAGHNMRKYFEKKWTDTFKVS
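AlphaScreen displacement of biotin-H3(5-23)K14Ac peptide (50 nM final) from BAZ2B (50 nM final) in PBS pH 7.4, 0.01% Tween-20; complex preformed 30 min RT, then compounds (top 110 uM) 30 min RT, beads 20 min dark.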
CtBP-E1A inh = CtBP/E1A binding inhibition; AlphaScreen GST-E1A/His-CtBP binding, 1536-well; active compounds read low; activity change, % (test concentration not listed); 340,000 tested, 0.49% active; in the data active means activity change below about -65%; inconclusive means mostly about -30% to -63%; further: on the % scale 0 is the no-effect control and ±100 the full control effect
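Protein mix (5X: 125 nM each GST-E1A, His-CtBP) was incubated with pinned compound 2 h at 37 deg C in dark, in 50 mM Tris pH 8.0 buffer with 300 mM NaCl. Glutathione donor and nickel acceptor beads followed; AlphaScreen signal read after 1 h.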
HP1b chromo inh = inhibitors of HP1-beta chromodomain binding to methylated histone tails; P83916; AlphaScreen HP1-beta / biotin-H3K9me3 peptide binding; Potency, µM (series often up to 114 µM), for inactives: top-dose activity change, negative = inhibition, most hits filed as inhibitors; 390,000 tested, 0.56% active; further: potency means the concentration at half of the fitted maximal effect; nearly all actives have a fitted effect of over 70% in size
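Compound inhibition of the preformed complex between 50 nM HP1-beta and 50 nM biotinylated H3K9me3 peptide was read by AlphaScreen. Buffer was PBS pH 7.4 with 0.01% Tween-20. Incubations ran 30 min at room temperature, with 10 ug/mL donor/acceptor beads.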
Six1-Eya2 inh = inhibitors of human Six1/Eya2 interaction | Q15475+O00167 | AlphaScreen GST-Six1/His-Eya2 binding, biochemical; active compounds read low | activity change, % (test concentration not listed) | 360,000 tested, 0.56% active; in the data active means activity change below about -65%; inconclusive means mostly about -30% to -63%; further: on the % scale 0 is the no-effect control and ±100 the full control effect
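Compounds are tested against tagged Six1 and Eya2 proteins bridged by glutathione donor and nickel acceptor beads; after a one-hour incubation at 37 °C without light, AlphaScreen emission is recorded.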
G9a inh = inhibitors of human histone lysine methyltransferase G9a; Q96KQ7; Potency, µM (series often up to 102 µM), without a hit: at the highest dose activity, negative = inhibition, hits mostly inhibitors; AID 504332; G9a H3K9 monomethylation, AlphaScreen, 2 h; 350,000 tested, 8.8% active; further: potency means the concentration at half of the fitted maximal effect; on the % scale 0 is the no-effect control and ±100 the full control effect; nearly all actives have a fitted effect of over 75% in size
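Enzyme 20 nM + cpd, 15 min RT; add b-H3K9 pep 500 nM / SAM 20 uM; 2 h RT; anti-H3K9me1 Ab 0.5 ug/mL + SA donor / anti-rabbit acceptor beads 20 ug/mL each, 10 min; AlphaScreen read.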
JMJD2A Tudor inh = inhibitors of human JMJD2A Tudor domain. AID 504339. 390,000 tested, 4.4% active. AlphaScreen JMJD2A-Tudor / H3K4me3 peptide binding. Potency, µM (top dose mostly 114 µM), for the others: at the highest dose activity change, negative = inhibition, usual class: inhibitors. O75164; further: potency means the concentration at half of the fitted maximal effect; on the % scale 0 is the no-effect control and ±100 the full control effect; nearly all actives have a fitted effect of over 50% in size
An asterisk follows results filed as active; ? = inconclusive; . = no result shown; ! = not active in a repeat; [ ] = remark or other dose. The list is not random: actives were taken first. Their share in the collection is about 10%. Unless noted, the call rests on the fitted dose curve; in most records, active means well fitted inhibition curve with a large enough effect; inconclusive means small, poorly fitted or top-dose-only effect; inactive means no such curve, though single readings can be large or run the other way.

SMILES	BAZ2B block	CtBP-E1A inh	HP1b chromo inh	Six1-Eya2 inh	G9a inh	JMJD2A Tudor inh
Cc1ccccc1N1CCN(CCN2C(=O)CC(=C3c4ccccc4-c4ccccc43)C2=O)CC1	.	-7	?	-6	.	?
COc1ccc(CN2CCCCC2c2cccnc2)c(OC)c1C (centres undefined)	?	12	14%	8	79µM*	-32%
COCCNC(=O)[C@H]1C[C@@H]1[C@H](NP(=O)(c1ccccc1)c1ccccc1)c1ccccc1	0%	5	38%	7	56µM*	-11%
O=C(O)CN1C(=O)/C(=C\c2cc(Br)ccc2OCc2ccccc2F)SC1=S	56µM*	.	-11%	-5	40µM*	50µM*
CSc1ccc(/C=N/Nc2cccc(C(=O)O)c2)cc1	8.9µM*	-17	10µM*	?	4µM*	4µM*
Cc1cc2ccccc2n1CCNC(=O)c1cccs1	?	-21	?	?	35µM*	?
COc1ccc(/C=C/C(=O)N(CCC(N)=O)c2ccccc2)cc1S(=O)(=O)N1CCOCC1	-2%	8	53%	-9	50µM*	6%
COCCN(C(=O)CSc1nnc(-c2ccc(C)cc2)n1N)c1c(N)n(Cc2ccccc2)c(=O)[nH]c1=O	-10%	-3	19%	19	.	-14%
COc1ccc(N2CCN(C(=O)CSc3c4c(nc5ccc(Cl)cc35)CCCC4)CC2)cc1	.	.	-27%	.	11µM*	22µM*
CSc1cccc(NC(=O)CC(c2cccs2)N2Cc3ccccc3C2=O)c1 (centres undefined)	-20%	.	44%	.	2%[59 µM]	-13%
CC(=O)Nc1ccc(S(=O)(=O)Nc2ncccn2)cc1	.	10	14%	3	17%[59 µM]	-16%
CCOc1ccc(N=C2NC(=O)C(CC(=O)O)S2)cc1 (centres undefined)	-6%	5	24%	0	31%[12.7 µM]	5%
Cc1ccc(C(=O)Nc2nccs2)cc1	-1%	-1	42%	-3	7%	-3%
N#Cc1ccccc1OCCCN1CCC(Cc2ccccc2)CC1	?	.	?	-9	32µM*	4.5µM*
CO/N=C(\C(=O)N[C@@H]1C(=O)N2C(C(=O)[O-])=C(C[n+]3cccc4c3CCC4)CS[C@H]12)c1csc(N)n1	.	.	.	.	-27%[12.7 µM]	.
C[C@@H](C(=O)N1CCN(C(=O)OC(C)(C)C)CC1)n1cc(CCCN=C(NC(=O)OC(C)(C)C)NC(=O)OC(C)(C)C)nn1	?	3	13%	-2	-13%[12.7 µM]	-17%
CC1=C(CC(=O)c2ccccc2)C(=O)c2ccccc2C1=O	22µM*	-20	?	?	32µM*	35µM*
O=C1c2cccc3cccc(c23)C(=O)C1(O)O	.	-2	-24%	-13	.	45µM*
COc1cccc(CC(=S)N2CCOCC2)c1	-9%	0	22%	0	-9%[59 µM]	-4%
COc1cc(NC(=O)CN(C)CCOc2ccccc2)c(C)cc1[N+](=O)[O-]	-24%	.	28%	-13	-15%	?
S=C(Nc1ccccc1)N1CCn2cccc2C1c1cccnc1 (centres undefined)	-39%	4	-12%	-3	?	?
O=c1[nH]c2ccc(N=Cc3c(O)ccc4cc(Br)ccc34)cc2[nH]1	?	-9	0%	-16	1.6µM*	45µM*
CCCOc1ccc(-c2c(=O)n(O)c3ccccc3[n+]2[O-])cc1	?	0	-18%	0	9%[0.501 µM]	56µM*
O/N=C/c1cc(Br)ccc1OCc1ccccc1F	.	1	107%	-2	.	-9%
Cc1ccc(CN2CCSc3ccc(C(=O)NCc4ccccn4)cc32)cc1	?	-29	-6%	-15	40µM*	?
SMILES	BAZ2B block	CtBP-E1A inh	HP1b chromo inh	Six1-Eya2 inh	G9a inh	JMJD2A Tudor inh
COc1ccc(-c2nnc3n2N=C(c2ccc(OC)c(OC)c2)CS3)cc1	.	.	.	.	.	-15%
COc1nc(-c2ccc(Cl)cc2)ccc1-c1noc(-c2ccco2)n1	-21%	4	16%	7	2.8µM*	-1%
Cc1nnsc1C(=O)NNc1c(Cl)cccc1Cl	4%	4	33%	4	8.9µM*	-8%
CC1(C)Cc2c(C#N)c(SCC(=O)c3ccccc3)nc(N3CCOCC3)c2CO1	-31%	?	-7%	-14	22µM*	63µM*
Brc1cc2c(cc1Br)OCCOCCOCCOCCO2	-24%	-1	-22%	8	24%	8.9µM*
COC(=O)c1ccc(NC(=S)NCc2ccco2)cc1	?	4	10%	-1	50µM*	-21%
O=C(CNCCC1=CCCCC1)Nc1ccc(N2CCCCCC2)cc1	13µM*	?	16µM*	?	?	20µM*
CCCC(=O)Oc1c(Sc2ccc(C)cc2)c(C)nn1-c1ccccc1	37%	.	89%	.	2µM*	-6%
COCCNC(=O)C(OC(=O)C1=Cc2ccccc2OC1)C(C)C (centres undefined)	-15%	0	49%	11	7%	-9%
CC1=NN(c2ccccc2)C(=O)C1N=Nc1cccc(O)c1 (centres undefined)	?	?	-16%	-30	71µM*	?
C=CCn1c(CCC(O)CCCCC)n[nH]c1=S (centres undefined)	4%	8	3%	-9	7.1µM*	18µM*
Cc1cc(C)n2ncc(C(=O)Nc3ccccc3)c2n1	.	.	.	.	.	-14%
CCCn1c(C)cc(C(=O)COc2ccc(-c3nnco3)cc2)c1C	?	-16	-18%	-7	?	-33%
CC(C)(C)C1CCc2[nH]c3ccccc3c(=O)c2C1 (centres undefined)	-4%	-1	26%	-1	-3%	-1%
C=CCOc1ccc(CN(C)CC(O)COc2cccc3ccccc23)cc1 (centres undefined)	50µM*	-17	35µM*	-8	40µM*	0.71µM*
O=C(Oc1ccc(C(=S)N2CCOCC2)cc1Cl)c1ccccc1F	-31%	.	-14%	-10	-9%[0.501 µM]	-35%
Cn1nnc(C(O)CNCc2ccc(Cl)cc2)n1 (centres undefined)	-31%	-8	32%	0	-48%[59 µM]	-3%
COc1ccc(Br)cc1CN1CCN(C(=O)c2ccc(OC)c(OC)c2)CC1	50µM*	-4	?	-6	16µM*	14µM*
COc1cc(/C=N\NC(=O)c2ccc(-c3ccccc3)cc2)cc(OC)c1O	-21%	-12	24%	-11	?	-13%

Screens deposited in PubChem BioAssay by National Center for Advancing Translational Sciences (NCATS).
